Assay results: PubChem BioAssay AID2284360 (EPA ToxCast)
Records with an inconclusive call do not appear. The source made the active and inactive calls. Rule for the calls: active = hit-call score of the fitted dose curve at least 0.9, where 1 is the maximum; inconclusive = response in the unintended direction; inactive = score below 0.9.

Assay: ATG_M_19_EcoTox2: Attagene TRANS-FACTORIAL EcoTox-2 HepG2 Assay for M19 Transcription Factor (Internal Marker)
Description: ATG_EcoTox2 is a cell-based, multiplexed assay created by modifying the existing Attagene TRANS-FACTORIAL system to include a panel of nuclear receptors from some or all the following species: human (Homo sapiens), african clawed frog (Xenopus laevis), rainbow trout (Oncorhynchus mykiss), japanese medaka (Oryzias latipes), and zebrafish (Danio rerio). The ECOTOX2-FACTORIAL format uses HepG2, a human liver cell line, with measurements taken at 24 hours after chemical dosing in a 24-well plate. ATG_M_19_EcoTox2 is one of 29 assay components calculated in the ATG_EcoTox2 assay. It is designed to make measurements of mRNA induction, a form of inducible reporter, as detected with fluorescence intensity signals by Reverse transcription polymerase chain reaction (RT-PCR) and Capillary electrophoresis technology.The assay endpoint ATG_M_19_EcoTox2 was analyzed in the positive analysis fitting direction relative to DMSO as the negative control and baseline of activity. Using a type of inducible reporter, measures of mRNA for gain-of-signal activity can be used to understand the background control at the transcription factor-level as they relate to the gene. Furthermore, this assay endpoint can be referred to as a secondary readout, because this assay has produced multiple assay endpoints where this one serves a background control function. To generalize the intended target to other relatable targets, this assay endpoint is annotated to the background measurement intended target family, where the subfamily is internal marker.
Human liver HepG2 cells are transiently transfected with multiple reporter transcription units (MRTUs) in 6-well plates using FuGene 6 reagent (Roche; 3 ml FuGene/1 mg DNA). The MRTU constructs are regulated by a cis-regulating element (promoter). Each RTU expresses a GAL4-UAS that regulates the transcription of a nearby target reporter gene sequence. A major difference between the CIS and TRANS system is that in CIS activities of endogenous TFs are measured, whereas the TRANS assay evaluates changes in activities of exogenous, chimeric NR-Gal4 proteins. […] At the end of 24 hour incubation, total RNA was isolated using TriZol reagent (Invitrogen). The isolated RNA is then reverse-transcribed using oligo(dT) primer and Mo-MLV reverse transcriptase (Invitrogen) with DNAse I (Ambion) treatment for 30 min. The one-tenth of the produced cDNA was amplified by PCR using Taq DNA polymerase (Invitrogen) and two reporter sequence-specific primers. […] The fragments were purified using Qiaquick PCR columns (Qiagen), analyzed on an ABI 3130xL genetic analyzer (Applied Biosystems) with peak positions identified by using a set of X-rhodamine (ROX)-labeled MapMarker1000 molecular weight standards (BioVentures). […]

CC(C)(Oc1ccc(CCNC(=O)c2ccc(Cl)cc2)cc1)C(=O)O
outcome: inactive

C[C@@H]1C[C@H]2[C@@H]3CCC4=CC(=O)C=C[C@]4(C)[C@@]3(F)[C@@H](O)C[C@]2(C)[C@@]1(O)C(=O)COP(=O)(O)O
outcome: inactive

CC(C)(Oc1ccc(Cl)cc1)C(=O)O
outcome: inactive

Cc1ccc(C)c(OCCCC(C)(C)C(=O)O)c1
outcome: inactive
